Data taken from article PMC4552634, “A New Set of Chemical Starting Points with Plasmodium falciparum Transmission-Blocking Potential for Antimalarial Drug Discovery” (PLoS ONE, 2015).
Read-outs that look alike come from different tables or passages of the source. Out of some 13,000 compounds screened, about 3,200 (25%) showed an effect of 50% or more. The list shows a part of the results.

System: P. falciparum stage V gametocytes
Parameters: BacTiter-Glo ATP luminescence viability of purified stage V gametocytes in 384-well plates, per cent inhibition versus DMSO
Details: 48 h, 5 µM, inhibitor

SMILES | % Inhibition [%] | % Inhibition (% Inhibition) [%]
COc1ccc2nccc([C@@H](O)CN3CCC(NCc4nc5c(cc4Cl)SCC(=O)N5)C(F)C3)c2c1 (stereo partly drawn) [TCMDC-141679] | – | -19.09
CCOC(=O)c1ccc(NC(=O)Nc2ccc(-c3ccc(-c4nc5ccccc5[nH]4)cc3)cc2)cc1 [TCMDC-133265] | -0.3523 | –
CCc1cc2c(N)nc(N)nc2nc1-c1ccccc1 [TCMDC-131931] | 14.27 | –
O=C(NCCCCCN1CCC(c2ccc(O)cc2)CC1)c1ccc(-c2ccccc2)cc1 [TCMDC-139196] | -56.25 | –
CCN(CC)CCCC(C)Nc1cc(C=Cc2ccccc2Cl)nc2cc(Cl)ccc12 (stereo not drawn) [TCMDC-124294] | 59.52 | –
O=C(/C=C/c1cccc(Cl)c1)Nc1ccc2nc(CN3CCCC3)ccc2c1 [TCMDC-135628] | -49.28 | –
O=C(/C=C/c1ccc(Cl)c(Cl)c1)NCCCCCN1CCCC(C(=O)Nc2ccc(Cl)cc2)C1 (stereo not drawn) [TCMDC-136118] | -2.254 | –
CC1Cc2ccccc2N1S(=O)(=O)c1cccc(C(=O)Nc2nc(-c3ccccn3)cs2)c1 (stereo not drawn) [TCMDC-124559] | 76.73 | –
COc1ccccc1CN1CCC(CNC(=O)c2cc(-c3cccc(C(F)(F)F)c3)cs2)C1.O=C(O)C(F)(F)F (stereo not drawn) [TCMDC-134450] | -43.84 | –
CCNc1cc(C(=O)N[C@@H](Cc2ccccc2)[C@H](O)CNCCc2ccccc2)cc(N2CCCCS2(=O)=O)c1 [TCMDC-135171] | -2.363 | –
O=C(Nc1nc(-c2ccccn2)cs1)c1ccccc1COc1ccccc1 [TCMDC-125336] | 64.14 | –
COc1cccc(-c2cnc(N)c(-c3nc4ccc(C(F)(F)F)cc4[nH]3)c2)c1 [TCMDC-138790] | 13.24 | –
Cc1cnc(NCC2CCCCC2)nc1N[C@@H](CO)C(=O)Nc1ccccc1 [TCMDC-134859] | -15.9 | –
COC(=O)c1cccc(C#CCCOCCCCCCNC[C@H](O)c2cc(Cl)c(N)c(Cl)c2)c1 [TCMDC-138515] | 25.12 | –
CC=CC(=O)N1CCN(c2nccc(-c3ccc(C(C)(C)C)cc3)n2)CC1 [TCMDC-124777] | 7.647 | –
CC(C)c1ccc(NC(=O)N[C@H]2CCN(CCCCCNC(=O)/C=C/c3ccc(Cl)c(Cl)c3)C2)cc1 [TCMDC-139510] | 104.6 | –
COc1ccc(C2CC(c3cccs3)=NN2C(=O)CNc2cccc(C#N)c2)cc1OC (stereo not drawn) [TCMDC-125050] | -31.46 | –
c1ccc2c(CNc3nc(NCC4CCCCC4)nc4nc[nH]c34)cccc2c1 [TCMDC-131860] | -36.72 | –
CCCC(C)n1ccc2c3c(N)nc(N)nc3ccc21 (stereo not drawn) [TCMDC-137964] | -7.389 | –
O=C(CCC1CCCCC1)NCCNc1cccc2ccccc12 [TCMDC-124017] | 107.9 | –
Cc1ccc(F)c(CN2CCC(N3CC(c4ccccc4)(c4ccccc4)OC3=O)CC2)c1Cl [TCMDC-136067] | -42.69 | –
COCCNCc1ccc(-c2cccc(CN(C(=O)NCCc3ccccc3)C3CCN(Cc4ccccc4)CC3)c2)cc1 [TCMDC-140616] | 102.8 | –
CCc1cn2c3c(cc(C(=O)N[C@@H](Cc4cc(F)cc(F)c4)[C@H](O)CNC4CC4)cc13)N(C)S(=O)(=O)CC2 [TCMDC-135673] | 30.94 | –
COC(=O)/C=C/c1ccc(CC(C)NCC(O)c2cccc(Cl)c2)cc1 (stereo not drawn) [TCMDC-131433] | -3.295 | –

SMILES | % Inhibition [%] | % Inhibition (% Inhibition) [%]
Fc1cccc(COc2ccc(Nc3ncnc4sc(C#CC5CCCCN5)cc34)cc2Cl)c1 (stereo not drawn) [TCMDC-138878] | 40.6 | –
Cc1[nH]c(C)c(-c2ccc(-c3ccc(F)cc3)cc2)c(=O)c1Cl [TCMDC-137408] | -2.511 | –
Cc1cc(NN=Cc2ccccc2F)c2cc(C(F)(F)F)ccc2n1 [TCMDC-142027] | -61.45 | –
Cc1ccc(-c2nnc(Nc3ccc(CC(N)=O)cc3)c3ccccc23)cc1S(=O)(=O)NCC1CCCO1 (stereo not drawn) [TCMDC-125615] | -4.951 | –
COc1cc(CNCCCCCCNCc2cc(OC)cc3ccccc23)c2ccccc2c1 [TCMDC-137823] | 16.43 | –
Cc1nc(N)nc(N)c1-c1cc(Cl)c(Cl)c(Cl)c1 [TCMDC-137398] | 11.14 | –
O=S(=O)(NCCN1CCCC1)c1cccc(-c2ccc(CNC3Cc4ccccc4C3)cc2)c1 [TCMDC-132241] | 96.68 | –
O=C(CCNc1ccnc(NCCc2ccccc2)n1)Nc1ccccc1 [TCMDC-134809] | 42.97 | –
Cc1ccc(NC(=O)NC2CCN(CCCCCNC(=O)/C=C/c3ccc(Cl)c(Cl)c3)CC2)cc1 [TCMDC-135703] | -0.844 | –
CN(C)CCOc1ccc(N2CCN(CCCCNC(=O)c3ccc(/C=C/c4cc(Cl)cc(Cl)c4)cc3)CC2)cc1 [TCMDC-138290] | 45.55 | –
O=C(Nc1ccc(OC(F)(F)F)cc1)NC1CCN(c2ccnc3ccccc23)CC1 [TCMDC-133585] | -8.485 | –
CCOc1ccc(C2CCN(CCCCNC(=O)c3ccc(NC(=O)c4ccc(Cl)cc4)cc3)CC2)c(Cl)c1 [TCMDC-138365] | 58.19 | –
CC(=O)Nc1ccc(COc2ccc(Nc3ccnc4cc(-c5ccccn5)ccc34)cc2)cc1 [TCMDC-138206] | 116.6 | –
O=C(c1c(-c2[nH]c3ccccc3c2C(=O)C(F)(F)F)[nH]c2ccccc12)C(F)(F)F [TCMDC-125831] | 0.8709 | –
O=C(Nc1ccc(-c2cccc(-c3nc4ccc(C(F)(F)F)cc4[nH]3)c2)cc1)c1cccnc1 [TCMDC-136926] | 86.45 | –
Cc1ccc(OCC2CCN(c3ncc(C(=O)NC4CC4)cc3Cl)CC2)cc1 [TCMDC-134055] | 11.28 | –
O=C(Cc1cccnc1)Nc1cccc(-c2cccc(-c3nc4ccc(C(F)(F)F)cc4[nH]3)c2)c1 [TCMDC-136815] | 21.33 | –
N#Cc1ccc(-c2ccc(C(=O)NCCCCN3CCC(c4cn(CCO)c5ccccc45)CC3)cc2)cc1 [TCMDC-138836] | -28.51 | –
Cc1ccc(Cn2ncc(N3CC(C)NC(C)C3)c(Cl)c2=O)cc1NC(=O)Nc1ccc(-c2ccccc2)cc1 (stereo not drawn) [TCMDC-141937] | 14.65 | –
CNC(=O)c1cc(NCCCNCc2ccc(Cl)c(C(F)(F)F)c2)nc2ccccc12 [TCMDC-141082] | 72.56 | –
CC(C)(C)c1ccc(NC(=O)N[C@@H]2CCN(c3ccnc4ccccc34)C2)cc1 [TCMDC-141573] | 101 | –
N#Cc1ccc2c(c1)CCN(CCC1CCC(NC(=O)/C=C/c3ccc(Cl)c(Cl)c3)CC1)CC2 (stereo not drawn) [TCMDC-139792] | -12.21 | –
COc1cccc(CCN(Cc2ccccc2-c2ccc(CNC3CC(C)(C)NC(C)(C)C3)cc2)C(=O)NC2CCCCC2)c1 [TCMDC-141577] | 108.7 | –
Cc1cc(NC2CCN(CC3CCCCC3)C2)nc(Nc2ccc(Br)cc2)n1 (stereo not drawn) [TCMDC-137022] | 32.36 | –

SMILES | % Inhibition [%] | % Inhibition (% Inhibition) [%]
O=C(NCc1ccc(Cl)cc1)c1ccc(CN2CCCN(Cc3cccc(O)c3)CC2)cc1 [TCMDC-136442] | 2.881 | –
O=C(O)C(F)(F)F.OC1CCCN(Cc2cccc(-c3ccc(-c4nc5cc(F)ccc5[nH]4)cc3)c2)C1 (stereo not drawn) [TCMDC-133820] | 3.122 | –
CCCCc1ccc2[nH]c(NC(=O)OC)nc2c1 [TCMDC-131798] | -12.96 | –
COc1ccc(-c2nc(NC(=O)Cc3ccc4c(c3)OCCO4)sc2C)cc1 [TCMDC-124374] | 41.12 | –
CC(C)CCNC(=N)Nc1ccc(OCCCCCOc2ccc(NC(=N)NCCC(C)C)cc2)cc1 [TCMDC-137614] | 113.6 | –
O=C(NCc1cccc(C(F)(F)F)c1)c1ccc(-c2nc3cc(F)c(F)cc3[nH]2)cc1 [TCMDC-140461] | 13.57 | –
O=C(Nc1ccc2c(c1)CCN2C1CCN(Cc2cccc(F)c2F)C1)c1ccco1 (stereo not drawn) [TCMDC-135067] | 14.1 | –
CC(=O)Nc1cccc(C(=O)Nc2ccc(-c3cccc(-c4nc5c(C)cccc5[nH]4)c3)cc2)c1 [TCMDC-132141] | -0.1401 | –
COc1ccc(C(=O)CCC(=O)N(Cc2ccc(-c3ccc(CNCc4cccnc4)cn3)cc2)C2CCN(Cc3ccccc3)CC2)cc1F [TCMDC-141504] | 91.04 | –
O=C(Nc1cccc(C2=NCCCN2)c1)Nc1cccc(C2=NCCCN2)c1 [TCMDC-137203] | -4.824 | –
Clc1ncnc2scc(-c3ccc(Br)cc3)c12 [TCMDC-125318] | -35.26 | –
O=C(Nc1ccc(C(=O)Oc2ccc3ccccc3c2)cc1)N[C@@H](Cc1ccc(O)cc1)C(=O)NC1CCN(Cc2ccc(O)cc2)C1 (stereo partly drawn) [TCMDC-135358] | -34.98 | –
COc1ccc(Nc2ncc3c(-c4ccc(NC(=O)c5cccc(C(F)(F)F)c5)cc4)c[nH]c3n2)cc1OC [TCMDC-138863] | -42.22 | –
CCN1CCN(CCCCNc2c3ccccc3nc3ccccc23)CC1 [TCMDC-137570] | 80.96 | –
COc1ccc(CN(C)CC(O)COc2ccc(NC(=O)c3cccc4c(=O)c5cccc(OC)c5[nH]c34)cc2)cc1OC (stereo not drawn) [TCMDC-131851] | 12.51 | –
Cc1[nH]c(C)c(-c2ccc(-c3cccc(Cl)c3)nc2)c(=O)c1Cl [TCMDC-136300] | 76.37 | –
CC(C)n1cc2c(ccc3nc(N)nc(N)c32)n1 [TCMDC-137865] | -36.93 | –
Cc1cccc2[nH]c(-c3ccc(-c4cccc(NC(=O)C(C)CN5CCN(C)CC5)c4)cc3)nc12 (stereo not drawn) [TCMDC-137144] | 36.55 | –
COc1ccc(CCNc2nc(NCc3ccccc3)c3cc(OC)c(OC)cc3n2)cc1OC [TCMDC-132017] | 95.97 | –
CC(C)(C)c1ccc(CN2CCC(NC(=O)c3ccc(-c4cccc(C(F)(F)F)c4)s3)CC2)cc1 [TCMDC-134348] | -9.273 | –
CN1CCN(Cc2cccc(Nc3nccc(Nc4ccc(Oc5ccccc5)cc4)n3)c2)CC1 [TCMDC-138614] | -13.87 | –
CC(C)Cn1c(Sc2ccc(C#N)c([N+](=O)[O-])c2)nnc1-c1ccccc1Cl [TCMDC-135609] | 54.29 | –
COc1cc(NC(=O)N2CCc3cc(OC)c(OCCN4CCCCC4)cc32)cc(C(F)(F)F)c1 [TCMDC-140782] | 9.489 | –
COc1cccc(CNC(=O)[C@@H]2CN(C(=O)c3ccccc3)CCN2)c1 [TCMDC-141267] | -8.525 | –
